# Screening results deposited in PubChem BioAssay by National Center for Advancing Translational Sciences (NCATS).
# Compounds with a hit are over-represented: about 4.7% of the library has one in this group of screens.
# TRHR ag: activates the human TRH receptor; P34981; TRHR cells, calcium flux fluo-8, FDSS agonist mode; activation, % at 2 µM; 360,000 compounds, 0.18% hits; AID 493084; also: 0% is about no effect
# Target sequence (P34981 whole entry, looked up): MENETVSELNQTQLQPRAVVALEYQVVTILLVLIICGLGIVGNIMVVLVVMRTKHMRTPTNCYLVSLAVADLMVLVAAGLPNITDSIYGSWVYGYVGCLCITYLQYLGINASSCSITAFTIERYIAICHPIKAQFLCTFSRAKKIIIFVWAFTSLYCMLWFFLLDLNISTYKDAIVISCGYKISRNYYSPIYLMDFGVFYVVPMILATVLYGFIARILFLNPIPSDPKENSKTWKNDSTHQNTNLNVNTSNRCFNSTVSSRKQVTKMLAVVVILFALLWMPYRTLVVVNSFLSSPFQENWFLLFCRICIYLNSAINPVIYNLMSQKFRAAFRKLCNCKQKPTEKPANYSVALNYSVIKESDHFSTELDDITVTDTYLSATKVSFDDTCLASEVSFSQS
#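 Fluo-8-loaded TRHR cells; 10 s baseline, compound added, kinetic Ca2+ fluorescence read 1/s, agonist mode.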
# D1 antag: human D1 dopamine receptor antagonism. P21728. HEK293 TREx D1 cells, calcium flux, dopamine EC80; stronger effect = lower value. activity change, negative = inhibition, % at 10 µM. 360,000 compounds, 3.2% hits; in the data active = activity change below about -30%; also: % is scaled to controls: 0 for no effect and ±100 for the full control effect
#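 Using tetracycline-induced force-coupled D1 Hek293 cells and a calcium dye, signals were followed for 180 s after compound, then for 180 s after EC80 dopamine, to detect inhibitors.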
# D1 PAM: potentiators of human D1 dopamine receptor | P21728 | HEK293 TREx D1 cells, calcium flux, dopamine EC20 potentiation | potentiation, % at 10 µM | 360,000 compounds, 0.036% hits | AID 504651; in the data active = potentiation above about 30%; also: 0% is about no effect
# D1 ag: activates the human D1 dopamine receptor. P21728. HEK293 T-REx D1 cells, calcium flux, agonist mode. activation, % at 2 µM. 360,000 compounds, 1% hits. AID 504660; also: 0% is about no effect
#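 Tetracycline-induced HEK293 TREx D1 cells, force-coupled to calcium signalling, were dye-loaded with a no-wash calcium kit. Compound was pin-added after a 10 s baseline. Fluorescence was read kinetically at 1 cycle/s for 180 s, with calcium rises flagged as agonism.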
# TRHR enhancer: allosterically enhances the human TRH receptor; P34981; 360,000 compounds, 0.66% hits; TRHR cells, fluo-8 calcium fluorescence, EC20 TRH enhancement; enhancement, % at 2 µM; in the data active = enhancement above about 30%; also: 0% is about no effect
#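 Enhancer read-out: after compound pinning and an initial kinetic agonist-mode read, an EC20 of TRH (10 nM final) was injected and fluo-8 calcium signal (Ex 480/Em 530) followed at 1 s/cycle for 100 cycles in TRHR-expressing cells.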
# * marks the source's active call; other numbers are inactive results; . = not tested or not shown. Rule as the data show it, unless noted: active = activation above about 30%; inactive = the rest.
SMILES,TRHR ag,D1 antag,D1 PAM,D1 ag,TRHR enhancer
Cc1ccccc1CNC(=O)C(=O)NCC1OCCCN1S(=O)(=O)c1cccs1 (stereo unspecified),0,-19,-5,1,3
O=C(Nc1ccccc1C(F)(F)F)c1ccc(F)c(S(=O)(=O)N2CCc3ccccc3C2)c1,0,10,2,1,-7
COc1ccc(Oc2ccc(N/C=C3/CCCC3=O)cc2)cc1,0,-31*,-10,2,0
CC(C)Oc1cccc(C(=O)NC(=S)Nc2ccccc2)c1,-2,-35*,-4,5,-6
CC(=O)c1ccc(NC(=S)N2CCC(Cc3ccccc3)CC2)cc1,0,-35*,-10,10,-9
CC(C)(C)/C(Cn1cncn1)=N\OC(=O)Nc1ccc(Cl)cc1,0,-55*,-7,5,-5
Cc1nc(SC(C)C(=O)NC2CCCC2)c2ccccc2n1 (stereo unspecified),0,-2,-1,2,0
Cc1c(Cl)cccc1NC(=O)Cn1nnc2sc3c(c2c1=O)CCCC3,0,-6,-3,1,7
O=C(Cn1c(=O)oc2cc(S(=O)(=O)N3CCCC3)ccc21)Nc1cccc(C(F)(F)F)c1,-1,-39*,-3,11,-3
CCN1CCN(c2ncc3c(n2)CCN(Cc2cc(Br)cs2)C3)CC1,0,-24,0,20,5
CSc1nc(NC(C)(C)C)nc(Oc2ccc(=O)n(C)n2)n1,1,-34*,-7,2,4
COc1ccc(/C=C/C(=O)NCC(=O)N/N=C(/C)c2ccco2)cc1,0,2,-1,0,1
O=C(CCC(=O)Nc1ccccc1)N/N=C/c1ccco1,0,3,1,0,38*
CCc1cc(C(=O)Cc2cnn(-c3ccccc3)c2)c(O)cc1O,0,0,-7,38*,1
CC(C)(C)OC(=O)N1CCC(c2c(C(=O)NCc3ccccc3)cnn2-c2ccc(F)cc2)CC1,-2,-8,-6,23,27
CCC(=O)Nc1cccc(NC(=S)NC(=O)c2ccc(C)cc2)c1,0,-2,-4,2,2
c1ccc(COc2ccccc2CNc2nn[nH]n2)cc1,0,-75*,9,0,6
CC(=O)Nc1cnc(NC(=O)c2cccc(F)c2)cc1C,0,-36*,-3,3,8
COC(=O)c1sc(NC(=O)c2cc(C)on2)nc1C,0,-10,8,9,-3
Cc1cccc(Nc2nnc(-c3ccc(C)c(S(=O)(=O)N4CCN(C)CC4)c3)c3ccccc23)c1,-1,-44*,-3,3,5
COCC(=O)Nc1ncc(S(=O)(=O)c2ccc([N+](=O)[O-])cc2)s1,2,4,-4,3,-1
O=C(COC(=O)c1ccc(Cl)c([N+](=O)[O-])c1)NC1CCCC1,-1,-24,-4,1,-5
O=c1c2sc3ccccc3c2n(Cc2ccccc2F)c(=O)n1CCc1ccccc1,2,-17,-5,4,-10
O=C(NCCOc1ccccc1)c1cccc(S(=O)(=O)NCc2ccccc2)c1,0,-38*,-8,22,-5
COc1cc(CNCCN2CCOCC2)ccc1OCC(=O)NC(C)(C)C,0,-1,-21,32*,7
SMILES,TRHR ag,D1 antag,D1 PAM,D1 ag,TRHR enhancer
Cc1ccccc1NC1=C(Cl)C(=O)N(C2CCCCC2)C1=O,3,10,3,6,-1
COc1ccc(-n2ncc(C(C)NS(=O)(=O)c3cccs3)c2C)cc1 (stereo unspecified),-1,0,-2,3,31*
CCOC(=O)C1=C(C)NC(C)=C(C(=O)OCC)C1C(=O)OCC(=O)N(C)C,0,-60*,-2,0,17
Cc1ccc(SCC(=O)Nc2ccc(O)c(-c3nc4cc(C)ccc4o3)c2)cc1,0,-83*,-1,-1,0
Cc1sc2c(c1C)c(=O)n(CCc1ccccc1)c(=O)n2Cc1cccc(F)c1,2,1,0,0,-1
CCN(CC(=O)Nc1c(F)cccc1F)C(=O)c1nn(C)c(=O)c2ccccc12,0,11,.,2,-2
Cc1ccc(C)c(N2CCN(S(=O)(=O)c3ccc4oc(=O)c5ncn(C)c5c4c3)CC2)c1,-1,1,-1,1,4
